Assay results published in the supplement of paper PMC10849652.
Of roughly 8,800 targets only a part is listed; those with a hit were picked by preference. About 0.5% of all pairs of compound and target were hits. Unmarked numbers belong to inactive results.

Tests used:
Assay in all cases: log2 fold change, soluble protein after heating vs DMSO (PISA); higher = thermal stabilisation; K562 lysate, 10 uM; active = over 0.2 and 3.5 SD of the protein, either way, in both replicates (recomputed)
[1] = compound: CN1CC[C@H](c2c(O)cc(O)c3c(=O)cc(-c4ccccc4Cl)oc23)[C@H](O)C1 [alvocidib]
Method in brief: (§1)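 K562 pellets were dounce-homogenised in PBS pH 7.4 with 1 mM MgCl2, and the crude extract at 1 mg/mL protein was treated with 10 μM compound for 30 min. Aliquots were heated for 3 min across 48°C-58°C, pooled, and brought to 0.5% NP-40 at 4°C; soluble protein was the supernatant after 21,000xg for 90 min. Soluble protein was quantified by TMTpro 16plex LC-MS/MS with channel sums equalised, and reported as log2 fold change in thermal stability against DMSO controls, with values from duplicates.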

[2] = compound: CN1CCc2c(c3ccccc3n2Cc2ccc(C(=O)NO)cc2)C1 [Tubastatin A]
Method in brief: as §1

[3] = compound: CNC(=O)C1=CC=CC=C1NC2=NC(=NC=C2Cl)NC3=C(C=C(C=C3)N4CCOCC4)OC
Method in brief: as §1

[4] = compound: CNC(=O)c1ccc(Nc2ncc(C(F)(F)F)c(NCc3nccnc3N(C)S(C)(=O)=O)n2)cc1 [defactinib]
Method in brief: as §1

[5] = compound: CNc1nc(-c2ccc3c(N)n[nH]c3c2)cc(N2C[C@@H](C(=O)NC3CCCCC3)CC[C@H]2C)n1
Method in brief: as §1

[6] = compound: COC(=O)N[C@@H](C)CNc1nccc(-c2cn(C(C)C)nc2-c2cc(Cl)cc(NS(C)(=O)=O)c2F)n1 [encorafenib]
Method in brief: as §1

[7] = compound: COC(=O)[C@H](CCSC)NC(=O)C1=C(C=C(C=C1)NC[C@H](CS)N)C2=CC=CC=C2
Method in brief: as §1

[8] = compound: COc1cc(Nc2ncc3c(n2)-c2ccc(Cl)cc2C(c2c(F)cccc2OC)=NC3)ccc1C(=O)O [alisertib]
Method in brief: as §1

[9] = compound: COc1cc2nc(-c3cc(F)ccc3O)nc(N[C@@H]3CNC[C@H]3C(C)(C)O)c2cc1OC
Method in brief: as §1

[10] = compound: COc1cc2ncnc(Nc3ccc(F)c(Cl)c3)c2cc1OCCCN1CCOCC1 [gefitinib]
Method in brief: as §1

[11] = compound: CS(=O)(=O)CCNCc1ccc(-c2ccc3ncnc(Nc4ccc(OCc5cccc(F)c5)c(Cl)c4)c3c2)o1 [lapatinib]
Method in brief: as §1

[12] = compound: CS(=O)(=O)N1CCN(Cc2cc3nc(-c4cccc5[nH]ncc45)nc(N4CCOCC4)c3s2)CC1 [pictilisib]
Method in brief: as §1

[13] = compound: C[C@@H](Oc1cc(-c2cnn(C3CCNCC3)c2)cnc1N)c1c(Cl)ccc(F)c1Cl [crizotinib]
Method in brief: as §1

[14] = compound: C[C@H](C1=CC=C(C=C1)C(=O)NC2=C3C=CNC3=NC=C2)N
Method in brief: as §1

[15] = compound: C[C@H](Nc1ncnc2nc[nH]c12)c1cc2cccc(Cl)c2c(=O)n1-c1ccccc1 [duvelisib]
Method in brief: as §1

[16] = compound: Cc1cc(Nc2cc(CN3CCOCC3)c3nc(C)c(Cc4ccc(Cl)cc4F)n3n2)n[nH]1 [gandotinib]
Method in brief: as §1

[17] = compound: Cc1cc(Nc2cc(N3CCN(C)CC3)nc(Sc3ccc(NC(=O)C4CC4)cc3)n2)n[nH]1 [tozasertib]
Method in brief: as §1

[18] = compound: Cc1ccc(-n2nc(C(C)(C)C)cc2NC(=O)Nc2ccc(OCCN3CCOCC3)c3ccccc23)cc1 [doramapimod]
Method in brief: as §1

[19] = compound: Cc1ccc(NC(=O)c2ccc(CN3CC[C@H](N(C)C)C3)c(C(F)(F)F)c2)cc1Nc1nccc(-c2cncnc2)n1 [bafetinib]
Method in brief: as §1

[20] = compound: Cc1cccc(CC(=O)N2CCc3c2ccc(-c2cn(C)c4ncnc(N)c24)c3F)n1
Method in brief: as §1

Chain of UniProt P22059 (P22059 whole entry, looked up): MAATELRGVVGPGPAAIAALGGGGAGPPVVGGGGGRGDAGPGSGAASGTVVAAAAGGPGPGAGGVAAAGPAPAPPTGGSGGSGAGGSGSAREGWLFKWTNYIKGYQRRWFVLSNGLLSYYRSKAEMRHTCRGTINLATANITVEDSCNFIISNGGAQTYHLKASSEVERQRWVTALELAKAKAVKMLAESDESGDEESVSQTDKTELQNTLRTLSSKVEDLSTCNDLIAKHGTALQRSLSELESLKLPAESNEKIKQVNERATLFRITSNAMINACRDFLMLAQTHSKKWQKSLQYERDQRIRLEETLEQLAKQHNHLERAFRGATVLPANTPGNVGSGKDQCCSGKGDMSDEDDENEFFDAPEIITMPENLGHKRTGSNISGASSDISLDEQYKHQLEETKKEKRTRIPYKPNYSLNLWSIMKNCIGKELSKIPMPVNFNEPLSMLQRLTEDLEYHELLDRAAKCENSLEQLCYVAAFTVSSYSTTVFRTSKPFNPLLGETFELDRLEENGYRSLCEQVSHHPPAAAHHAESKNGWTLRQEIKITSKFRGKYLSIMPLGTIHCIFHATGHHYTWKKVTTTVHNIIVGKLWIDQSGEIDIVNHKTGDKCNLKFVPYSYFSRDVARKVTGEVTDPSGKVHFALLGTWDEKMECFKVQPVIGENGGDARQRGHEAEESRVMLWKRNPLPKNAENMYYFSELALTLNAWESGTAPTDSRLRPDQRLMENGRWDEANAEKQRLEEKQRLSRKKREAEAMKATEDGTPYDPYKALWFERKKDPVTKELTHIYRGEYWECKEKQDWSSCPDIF
Chain of UniProt Q9BRA0 (Q9BRA0 whole entry, looked up): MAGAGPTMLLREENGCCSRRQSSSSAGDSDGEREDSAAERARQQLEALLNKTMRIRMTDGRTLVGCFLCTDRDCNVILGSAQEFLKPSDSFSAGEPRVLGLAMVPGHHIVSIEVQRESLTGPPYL
Chain of UniProt Q8TEW0 (Q8TEW0 whole entry, looked up): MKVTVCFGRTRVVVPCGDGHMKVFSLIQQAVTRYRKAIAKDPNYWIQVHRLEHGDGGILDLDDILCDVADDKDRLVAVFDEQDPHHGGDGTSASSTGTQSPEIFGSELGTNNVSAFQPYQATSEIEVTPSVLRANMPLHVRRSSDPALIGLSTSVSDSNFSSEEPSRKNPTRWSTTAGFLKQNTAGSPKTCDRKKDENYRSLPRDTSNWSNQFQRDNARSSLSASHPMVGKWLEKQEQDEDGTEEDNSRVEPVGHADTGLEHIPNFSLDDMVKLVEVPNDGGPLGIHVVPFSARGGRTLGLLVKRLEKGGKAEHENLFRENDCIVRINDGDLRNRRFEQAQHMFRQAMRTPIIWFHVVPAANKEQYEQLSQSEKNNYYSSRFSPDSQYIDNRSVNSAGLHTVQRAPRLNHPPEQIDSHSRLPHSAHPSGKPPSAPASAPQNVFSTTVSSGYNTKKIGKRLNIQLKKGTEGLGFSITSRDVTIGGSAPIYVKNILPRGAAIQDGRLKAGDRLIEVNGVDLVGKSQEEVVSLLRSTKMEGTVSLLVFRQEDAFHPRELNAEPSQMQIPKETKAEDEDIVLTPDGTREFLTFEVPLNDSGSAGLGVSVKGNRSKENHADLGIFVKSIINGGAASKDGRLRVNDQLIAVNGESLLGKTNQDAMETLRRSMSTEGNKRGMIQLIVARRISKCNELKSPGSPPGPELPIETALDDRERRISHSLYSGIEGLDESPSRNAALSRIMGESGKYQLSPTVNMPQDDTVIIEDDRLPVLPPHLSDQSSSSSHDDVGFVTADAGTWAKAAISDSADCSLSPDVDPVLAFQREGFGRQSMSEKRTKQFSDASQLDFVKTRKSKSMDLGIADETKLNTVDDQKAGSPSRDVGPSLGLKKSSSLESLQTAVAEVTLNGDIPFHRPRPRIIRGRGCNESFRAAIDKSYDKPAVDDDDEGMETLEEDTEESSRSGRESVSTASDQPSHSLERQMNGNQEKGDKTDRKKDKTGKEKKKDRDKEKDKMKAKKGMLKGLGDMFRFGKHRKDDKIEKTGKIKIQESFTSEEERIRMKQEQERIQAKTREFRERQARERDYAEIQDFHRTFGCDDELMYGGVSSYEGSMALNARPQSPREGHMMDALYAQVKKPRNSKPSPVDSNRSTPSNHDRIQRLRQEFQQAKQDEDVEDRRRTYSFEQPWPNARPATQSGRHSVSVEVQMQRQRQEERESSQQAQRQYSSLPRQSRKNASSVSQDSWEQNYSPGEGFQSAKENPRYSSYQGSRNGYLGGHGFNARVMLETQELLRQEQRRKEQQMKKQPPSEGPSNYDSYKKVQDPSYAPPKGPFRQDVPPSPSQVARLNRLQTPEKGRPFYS
Chain of UniProt Q9UDX5 (Q9UDX5 whole entry, looked up): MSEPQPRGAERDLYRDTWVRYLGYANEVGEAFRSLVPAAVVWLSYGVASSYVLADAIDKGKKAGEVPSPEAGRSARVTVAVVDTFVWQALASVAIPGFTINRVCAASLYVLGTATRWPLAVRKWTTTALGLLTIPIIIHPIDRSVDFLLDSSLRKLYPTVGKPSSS
Chain of UniProt Q9HBL8 (Q9HBL8 whole entry, looked up): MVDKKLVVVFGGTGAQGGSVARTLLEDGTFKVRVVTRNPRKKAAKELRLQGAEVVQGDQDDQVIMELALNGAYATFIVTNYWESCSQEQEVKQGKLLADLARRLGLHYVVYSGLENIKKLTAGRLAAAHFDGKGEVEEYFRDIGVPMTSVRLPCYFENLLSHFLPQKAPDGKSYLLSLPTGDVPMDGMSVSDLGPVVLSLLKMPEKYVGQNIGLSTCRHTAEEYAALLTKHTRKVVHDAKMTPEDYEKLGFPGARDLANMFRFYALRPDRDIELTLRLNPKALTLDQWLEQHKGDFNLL
Chain of UniProt Q9ULX3 (Q9ULX3 whole entry, looked up): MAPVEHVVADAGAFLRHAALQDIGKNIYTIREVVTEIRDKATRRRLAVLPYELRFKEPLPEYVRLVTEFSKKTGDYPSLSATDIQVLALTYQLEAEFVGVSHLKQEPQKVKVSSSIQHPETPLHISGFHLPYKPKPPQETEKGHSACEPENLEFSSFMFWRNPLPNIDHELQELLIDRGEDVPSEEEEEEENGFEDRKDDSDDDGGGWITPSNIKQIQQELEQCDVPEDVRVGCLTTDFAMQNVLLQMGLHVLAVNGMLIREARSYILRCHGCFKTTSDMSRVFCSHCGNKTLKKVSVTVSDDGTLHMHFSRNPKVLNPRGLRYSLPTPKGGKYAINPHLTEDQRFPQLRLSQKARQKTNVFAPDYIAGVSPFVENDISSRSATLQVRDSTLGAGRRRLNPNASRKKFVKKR
Chain of UniProt Q12769 (Q12769 whole entry, looked up): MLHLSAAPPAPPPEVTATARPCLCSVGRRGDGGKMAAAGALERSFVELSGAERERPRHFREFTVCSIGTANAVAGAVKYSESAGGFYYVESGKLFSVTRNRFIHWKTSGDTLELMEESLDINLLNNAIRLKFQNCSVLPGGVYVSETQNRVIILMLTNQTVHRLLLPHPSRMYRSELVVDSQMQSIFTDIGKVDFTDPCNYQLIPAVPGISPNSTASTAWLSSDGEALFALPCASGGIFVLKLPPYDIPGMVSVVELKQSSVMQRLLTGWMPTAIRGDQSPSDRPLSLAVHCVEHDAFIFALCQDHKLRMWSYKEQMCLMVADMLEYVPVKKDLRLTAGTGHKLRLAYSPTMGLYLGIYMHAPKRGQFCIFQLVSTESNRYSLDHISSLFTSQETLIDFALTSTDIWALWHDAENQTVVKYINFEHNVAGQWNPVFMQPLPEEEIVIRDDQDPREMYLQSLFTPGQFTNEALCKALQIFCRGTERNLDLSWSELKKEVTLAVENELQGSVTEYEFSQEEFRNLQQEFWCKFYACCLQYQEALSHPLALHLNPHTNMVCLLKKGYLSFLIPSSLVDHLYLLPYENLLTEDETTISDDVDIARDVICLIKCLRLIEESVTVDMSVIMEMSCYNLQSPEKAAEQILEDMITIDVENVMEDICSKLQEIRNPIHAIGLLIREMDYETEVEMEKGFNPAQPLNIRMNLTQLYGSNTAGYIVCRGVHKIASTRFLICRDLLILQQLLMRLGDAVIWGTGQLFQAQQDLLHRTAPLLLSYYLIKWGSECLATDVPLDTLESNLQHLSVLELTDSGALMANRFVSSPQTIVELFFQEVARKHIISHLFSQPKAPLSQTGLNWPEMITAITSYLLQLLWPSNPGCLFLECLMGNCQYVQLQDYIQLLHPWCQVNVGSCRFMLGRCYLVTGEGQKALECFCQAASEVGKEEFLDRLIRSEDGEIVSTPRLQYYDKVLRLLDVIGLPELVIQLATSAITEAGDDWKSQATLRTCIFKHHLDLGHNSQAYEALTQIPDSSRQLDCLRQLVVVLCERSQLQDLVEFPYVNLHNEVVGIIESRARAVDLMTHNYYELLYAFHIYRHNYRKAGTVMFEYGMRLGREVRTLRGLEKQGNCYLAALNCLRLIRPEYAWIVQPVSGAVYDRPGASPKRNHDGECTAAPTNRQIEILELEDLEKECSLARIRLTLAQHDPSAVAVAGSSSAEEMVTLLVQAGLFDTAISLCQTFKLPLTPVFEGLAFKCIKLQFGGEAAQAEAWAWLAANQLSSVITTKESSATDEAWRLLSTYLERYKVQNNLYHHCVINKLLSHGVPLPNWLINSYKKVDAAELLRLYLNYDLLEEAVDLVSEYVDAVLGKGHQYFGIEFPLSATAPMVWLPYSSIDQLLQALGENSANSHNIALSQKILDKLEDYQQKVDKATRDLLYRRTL
Chain of UniProt Q9NTK5 (Q9NTK5 whole entry, looked up): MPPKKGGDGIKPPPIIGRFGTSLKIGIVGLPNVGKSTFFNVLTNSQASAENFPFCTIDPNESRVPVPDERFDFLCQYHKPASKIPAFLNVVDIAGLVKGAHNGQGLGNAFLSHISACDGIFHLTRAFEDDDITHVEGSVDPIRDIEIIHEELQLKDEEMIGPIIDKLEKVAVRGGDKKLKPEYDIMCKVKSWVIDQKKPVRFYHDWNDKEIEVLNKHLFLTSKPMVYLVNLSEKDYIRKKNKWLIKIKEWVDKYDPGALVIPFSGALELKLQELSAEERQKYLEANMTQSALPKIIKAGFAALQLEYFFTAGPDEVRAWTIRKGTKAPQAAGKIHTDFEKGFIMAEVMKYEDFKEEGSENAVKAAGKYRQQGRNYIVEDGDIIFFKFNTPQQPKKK

| Target | log2 fold change [1] | log2 fold change [2] | log2 fold change [3] | log2 fold change [4] | log2 fold change [5] | log2 fold change [6] | log2 fold change [7] | log2 fold change [8] | log2 fold change [9] | log2 fold change [10] | log2 fold change [11] | log2 fold change [12] | log2 fold change [13] | log2 fold change [14] | log2 fold change [15] | log2 fold change [16] | log2 fold change [17] | log2 fold change [18] | log2 fold change [19] | log2 fold change [20] |
| --- | --- | --- | --- | --- | --- | --- | --- | --- | --- | --- | --- | --- | --- | --- | --- | --- | --- | --- | --- | --- |
| PARD3 (UniProt Q8TEW0) | -0.035 | -0.087 | -0.021 | 0.144 | -0.031 | 0.007 | 0.061 | -0.013 | 0.438 (active) | 0.04 | -0.143 | -0.155 | -0.096 | 0.014 | -0.102 | 0.122 | 0.064 | -0.058 | -0.054 | 0.069 |
| MTFP1 (UniProt Q9UDX5) | -0.087 | -0.006 | 0.053 | 0.145 | 0.007 | -0.037 | 0.102 | -0.032 | 0.003 | -0.011 | 0.026 | 0.017 | 0.097 | -0.364 (active) | -0.01 | 0.059 | 0.006 | -0.043 | 0.01 | 0.067 |
| NUP160 (UniProt Q12769) | 0.029 | -0.143 | 0.045 | 0.004 | -0.03 | 0.059 | -0.195 | 0.015 | 0.004 | 0.031 | 0.004 | -0.046 | -0.028 | 0.003 | -0.007 | -0.102 | 0.015 | 0.032 | -0.059 | -0.007 |
| NOB1 (UniProt Q9ULX3) | 0.077 | -0.129 | -0.005 | 0 | -0.011 | 0.036 | 0.037 | 0.047 | -0.031 | -0.022 | 0.027 | 0.01 | -0.019 | 0.283 (active) | -0.033 | -0.084 | 0.011 | -0.023 | -0.041 | -0.048 |
| NAA38 isoform 2 (UniProt Q9BRA0) | -0.143 | -0.005 | 0.01 | 0.013 | 0.03 | -0.022 | 0.001 | 0.05 | 0.022 | -0.017 | -0.028 | -0.018 | 0.001 | -0.382 (active) | -0.016 | 0.202 | 0.062 | -0.088 | -0.041 | 0.244 (active) |
| OLA1 (UniProt Q9NTK5) | -0.002 | -0.095 | 0.019 | -0.029 | -0.02 | 0.008 | -0.004 | 0.017 | 0.011 | -0.026 | -0.009 | 0.013 | -0.005 | -0.088 | 0.007 | -0.035 | 0.025 | 0.018 | 0.024 | 0.052 |
| NMRAL1 (UniProt Q9HBL8) | 0 | 0.036 | -0.044 | -0.003 | 0.026 | -0.003 | 0.406 (active) | 0.021 | 0.001 | -0.002 | -0.003 | 0.105 | -0.017 | 0.695 (active) | 0.08 | -0.01 | -0.051 | 0.036 | 0.005 | 0.011 |
| OSBP (UniProt P22059) | 0 | 0.06 | -0.193 | -0.009 | -0.155 | 0.017 | 0.001 | 0.026 | 0.042 | -0.045 | -0.101 | -0.046 | 0.007 | 0 | 0.037 | -0.072 | -0.015 | -0.028 | -0.093 | 0.03 |
